This passage reports outcome results from PubChem BioAssay AID1053117 (Broad Institute, 2014).

Structures are written as SMILES. Results with a measured potency or affinity are listed apart. The source made the active and inactive calls.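 The calls were made as follows: active = compounds lowering cell ATP signal with a fitted half-effect dose at most twice the top valid dose; inconclusive = flat curve with 30 to 70% signal loss, or bad fit; inactive = wrong direction, flat within 30%, or weaker than limit.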

A short description of the assay: viability loss in HEK293 kidney cells – cell-based, cherry-picks, set 5, cytotoxicity control, dose response (AID 1053117).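 Also: more negative means greater loss of ATP signal and more cytotoxicity.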 The following applies: HEK293T viability, CellTiter-Glo ATP luminescence, 72 h; series mostly up to 26 µM.
In the case of `COc1ccccc1N(CC(=O)N(CC(C)C)CC(C)C)S(=O)(=O)c1cccs1`, the compound was called inactive. For `Cc1cc(C)c(S(=O)(=O)Nn2cnnc2)c(C)c1` the value was “inactive”. For `C[C@H](CO)N1C[C@H](C)[C@@H](CN(C)Cc2ccc(-c3ccccc3)cc2)Oc2ccc(NC(=O)CCCN(C)C)cc2C1=O`, the result was inactive. With `CCCCNC(=O)Nc1nc2ccc(CC)cc2s1` the entry was “inactive”; with `COc1ccccc1CC(=O)OC(C)C(=O)Nc1ccc(S(=O)(=O)N2CCCCC2)cc1` (stereo not drawn), “inactive”.

For the compound `Nc1c(C(=O)NCc2ccco2)nnn1Cc1ccccc1`, the outcome was inactive. As to `c1ccc2[nH]c(SCc3cn4cccnc4n3)nc2c1`, the outcome was inactive. With `CC(C)C(=O)Nc1ccc2c(c1)C(=O)N(C)[C@@H]1CC[C@H](CC(=O)O)O[C@@H]1CO2` the entry was “inactive”.

As for `COC(=O)C[C@@H]1CC[C@@H]2[C@H](COc3ccc(NC(=O)Cc4cccs4)cc3C(=O)N2C)O1`, the result was inactive. With `C[C@@H]1CN([C@H](C)CO)C(=O)c2cc(NC(=O)CCCN(C)C)ccc2O[C@H]1CN(C)Cc1ccc(-c2ccccc2)cc1` the entry was “inactive”; with `CN(C)C(=O)c1ccc(-c2ccc3c(c2)[C@@H]2[C@@H](CCN2C(=O)c2ccc(F)cc2)[C@@H](CO)N3C)cc1`, “inactive”. For `CO[C@H]1CN(C)C(=O)c2cc(NC(C)=O)ccc2OC[C@@H](C)N(C(=O)CN2CCOCC2)C[C@H]1C` the value was “inactive”; for `Cn1cnc(S(=O)(=O)N2CCN(c3ccccc3)CC2)c1`, “inactive”; for `COCC(=O)Nc1ccc2c(c1)C(=O)N(C)[C@@H]1CC[C@@H](CC(=O)NCc3ccccc3Cl)O[C@@H]1CO2`, “inactive”. Turning to `OC(CNC1CCCc2ccccc21)COc1c(Cl)cccc1Cl` (stereo not drawn), the call was inactive.

`N#C[C@H]1[C@@H](c2ccccc2C2=CCCCC2)[C@H](CO)N1S(=O)(=O)c1ccccc1`: the compound was classed as inactive. With `COCC(=O)Nc1ccc2c(c1)C(=O)N(C)[C@@H]1CC[C@H](CC(=O)NCc3ccccc3Cl)O[C@@H]1CO2` the entry was “inactive”; with `N#C[C@@H]1[C@@H](c2ccccc2C2=CCCCC2)[C@@H](CO)N1S(=O)(=O)c1ccccc1`, “inactive”. With `CC(C)(C)[S@](=O)N1Cc2cc(C(=O)NCc3ccccc3F)nc(-c3cccc(-c4cncnc4)c3)c2[C@@H]1CCO` the entry was “inactive”; with `C[C@@H]1CN([C@H](C)CO)C(=O)c2cc(NC(=O)C3CCCCC3)ccc2O[C@@H]1CN(C)Cc1ccc(-c2ccccc2)cc1`, “inactive”; with `C[C@@H]1CN([C@@H](C)CO)C(=O)c2cc(-c3ccncc3)cnc2O[C@@H]1CN(C)C(=O)Cc1cccnc1`, “inactive”. For `C[C@@H]1CN([C@@H](C)CO)C(=O)c2cc(NC(=O)CCCN(C)C)ccc2O[C@H]1CN(C)Cc1ccc(-c2ccccc2)cc1` the value was “inactive”; for `O=c1c2cc(N3CCOCC3)ccc2[nH]c(=S)n1Cc1ccc(Cl)cc1`, “inactive”. In the case of `C[C@H]1CN([C@@H](C)CO)C(=O)c2cc(NC(=O)CCCN(C)C)ccc2O[C@H]1CN(C)Cc1ccc(-c2ccccc2)cc1`, the result was inactive. For `CN1c2ccc(-c3ccccc3)cc2[C@@H]2[C@@H](CCN2C(=O)CN2CCOCC2)[C@@H]1CO` the value was “inactive”; for `COc1cccc(S(=O)(=O)N2CC[C@@H]3[C@H]2c2cc(-c4ccc(C#N)cc4)ccc2N[C@@H]3CO)c1`, “inactive”; for `O=C(NCCS(=O)(=O)N1CCN(c2ccc(F)cc2)CC1)c1ccc(Br)o1`, “inactive”.

Consider `COc1cccc(-c2ccc3c(c2)[C@@H]2[C@@H](CCN2S(=O)(=O)c2cccc(OC)c2)[C@@H](CO)N3)c1`, for which the outcome was inactive. For the compound `C[C@H]1CN([C@@H](C)CO)C(=O)c2cc(-c3ccccc3)cnc2O[C@H]1CN(C)Cc1ccccc1`, the compound was classed as inactive.

As to `Cc1ccc(S(=O)(=O)N2CC[C@@H]3[C@@H](CO)Nc4ccc(-c5cccc(C(=O)N(C)C)c5)cc4[C@@H]32)cc1`, the compound was called inactive. For `O=C(Nc1ccccc1F)N1C[C@@H]2[C@H](c3ccccc31)[C@H](CO)N2C(=O)C1CCOCC1` the value was “inactive”. For `C[C@@H]1CN([C@H](C)CO)C(=O)c2cc(-c3ccccc3)cnc2O[C@@H]1CN(C)C(=O)c1cccc(F)c1` the value was “inactive”; for `O=C(Nc1cc(Sc2nc3ccccc3s2)cc([N+](=O)[O-])c1)c1ccccc1F`, “inactive”.
